Autofluor 339: intrinsic fluorescence of library compounds, ex339/em460 – biochemical, MLSMR library, data from DPM-DC assay, artefact control, profiling panel; actives 5.5% (n = 65,000); compound autofluorescence, ex339/em460 nm, NADH buffer; active compounds read high; 1 = no-compound wells, NADH background; fluorescence fold increase at 10 µM;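 active = at 10 µM, mean starting fluorescence two-fold or more over control wells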;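 also: signal is the first read of a kinetic run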
Abs 340nm: absorbance at 340 nm. compound absorbance at 340 nm, fold over control. fold change at 10 µM. 65,000 tested, under 10 active;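 active = at 10 µM dose, initial 340 nm absorbance at least 2 fold that of control wells; inactive = change under 2 fold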;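 also: initial absorbance extrapolated from kinetic A340 decline of NADH oxidation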
NADH coupling: inhibition of NAD/NADH coupling enzymes, library profiling | coupled PK/LDH NADH assays, four targets | IC50, µM (doses to about 10 µM) | actives 0.02% (n = 65,000);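 active = single-dose screening hits from any of four coupled enzyme assays that gave an IC50 when retested across doses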;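 also: the DPM-DC format reads NADH fluorescence rather than 340 nm absorbance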
DUSP1 inh: inhibitors of human MKP-1 phosphatase; P28562; actives 0.15% (n = 65,000); AID 374; recombinant MKP-1, OMFP hydrolysis fluorescence; inhibition, %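 (compounds tested at a single concentration somewhere between 10 and 100 µM)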;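 active = inhibition above about 50%, limit read from the data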
Hsp90 inh: displaces geldanamycin probe from tumor Hsp90. P07900. NCI-N417 lysate Hsp90, Cy3B-geldanamycin FP displacement. inhibition, % at 30 µM. actives 0.35% (n = 64,000). AID 429;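 active = inhibition above 50%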
Cdc25B block: human M-phase inducer phosphatase 2 inhibition | actives 0.1% (n = 65,000) | recombinant Cdc25B, OMFP fluorescence Ex485/Em525 | P30305 | inhibition, %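 (compounds tested at 10 µM final in the well)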; in the data active = inhibition above about 50%
Target sequence (P30305 whole entry, looked up): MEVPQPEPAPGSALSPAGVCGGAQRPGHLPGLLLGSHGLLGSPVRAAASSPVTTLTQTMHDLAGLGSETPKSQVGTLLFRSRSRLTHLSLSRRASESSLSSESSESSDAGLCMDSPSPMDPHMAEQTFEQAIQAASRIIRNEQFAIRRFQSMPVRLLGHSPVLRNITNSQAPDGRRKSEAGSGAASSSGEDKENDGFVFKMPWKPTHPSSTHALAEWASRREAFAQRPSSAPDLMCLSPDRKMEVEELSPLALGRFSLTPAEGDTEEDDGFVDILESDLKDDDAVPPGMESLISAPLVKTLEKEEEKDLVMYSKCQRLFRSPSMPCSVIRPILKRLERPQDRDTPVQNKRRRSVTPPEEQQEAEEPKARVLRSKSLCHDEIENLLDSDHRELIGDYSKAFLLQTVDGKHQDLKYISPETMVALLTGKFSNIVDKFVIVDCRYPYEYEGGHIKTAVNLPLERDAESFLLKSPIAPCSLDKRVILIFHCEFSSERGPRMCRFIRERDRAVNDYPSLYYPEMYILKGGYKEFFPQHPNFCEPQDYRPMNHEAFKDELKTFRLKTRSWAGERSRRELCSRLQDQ
A number is an active result; - = inactive; . = no result given. Shown are actives, neighbours in structure and some others; about 5.7% of the full set was active somewhere.

SMILES	Autofluor 339	Abs 340nm	NADH coupling	DUSP1 inh	Hsp90 inh	Cdc25B block
Cc1ccc(NC(=O)CCn2cccc2)cc1Cl	-	-	-	-	-	-
CCn1c(=N)c(C(=O)NCc2cccnc2)cc2c(=O)n3cccc(C)c3nc21	3.7	-	-	-	-	-
COC(=O)c1c(N)n(-c2ccc(NC(C)=O)cc2)c2nc3ccccc3nc12	3.8	-	-	-	-	-
CCOC(=O)CC1(CC(=O)OCC)NC(=O)c2c(C)sc(C(=O)OCC)c2N1	3	-	-	-	-	-
CCOc1ccc2[nH]c(=O)c(CN(CCO)C(=O)CC)cc2c1	3.1	-	-	-	-	-
O=C(NCc1cccs1)c1cnn2cccnc12	2.1	-	-	-	-	-
COc1ccc(S(=O)(=O)Nc2ccccc2C(=O)NCc2ccco2)cc1	3.6	-	-	-	-	-
Cc1occc1C(=O)NCCCc1ccccc1	-	-	-	-	-	-
CC(C)c1cc(N2CCN(C(=O)c3ccco3)CC2)n2c(nc3ccccc32)c1C#N	2.1	-	-	-	-	-
Cc1c(C(=O)NCC2CCCO2)oc2ccc3c(c12)C(=O)CC(C)(C)O3 (configuration not stated)	3	-	-	-	-	-
CCCc1cc(=O)oc2cc3occ(C)c3cc12	2.2	-	-	-	-	-
CCN1C(=O)C(C)S/C1=N\S(=O)(=O)c1ccc(Cl)s1 (configuration not stated)	-	-	-	-	-	-
O=C(NCc1cccs1)c1cc2c(s1)CS(=O)(=O)C2	-	-	-	-	-	-
CCC(=O)Nc1ccc(-c2nnc(SCC(=O)NCC3CCCO3)n2C)cc1 (configuration not stated)	-	-	-	-	-	-
COc1cc(NC(=O)CCn2c(=O)[nH]c3ccsc3c2=O)cc(OC)c1	-	-	-	-	-	-
CCOC(=O)N1CCC(NC(=O)C2CCN(S(=O)(=O)c3cnc[nH]3)CC2)CC1	-	-	-	-	-	-
Cc1ccc2c(CC(=O)O)coc2c1C	-	-	-	-	.	-
CCc1cc2c(=O)c(-c3cscn3)coc2c(CN(C)C)c1O	2.3	-	-	-	-	-
CCNC(=O)C1OC(n2cnc3c(NCc4ccccc4)ncnc32)C(O)C1O (configuration not stated)	.	.	.	.	-	.
CC(=O)Nc1nc2ccccc2n1CCN1CCOCC1	-	-	-	-	-	-
N#Cc1nc(-c2ccco2)oc1N1CCN(c2cccc(Cl)c2)CC1	-	-	-	-	-	-
CCCN(CCC)c1nc(C)cc(C(C#N)c2nc3ccccc3o2)n1 (configuration not stated)	2.2	-	-	-	-	-
O=c1onc2cnc3ccccc3n12	.	.	.	.	-	.
Cn1c(C(=O)NCc2ccccn2)cc2c(=O)n3ccccc3nc21	4.93	-	-	-	-	-
COc1ccc2[nH]c(=O)c(CN(C(=O)NC3CCCCC3)C3CCCCC3)cc2c1	2.8	-	-	-	-	-
SMILES	Autofluor 339	Abs 340nm	NADH coupling	DUSP1 inh	Hsp90 inh	Cdc25B block
CSc1ncccc1C(=O)OCC(=O)Nc1cc(C(F)(F)F)ccc1N1CCOCC1	-	-	-	-	-	-
Cc1cc(NC(=O)c2cccc(S(=O)(=O)N3CCOCC3)c2)c2ccccc2n1	-	-	-	-	.	-
CCOCCCn1c(=S)[nH]c2cc3c(cc2c1=O)OCO3	-	-	-	-	-	-
Cc1cc(C(=O)COc2ccc(-c3nnco3)cc2)c(C)n1Cc1ccccc1	-	-	-	-	-	-
CCOC(=O)C1=C(O)C(=O)N(c2ccc(S(N)(=O)=O)cc2)C1c1ccc(OC)cc1 (configuration not stated)	2.1	-	-	-	-	-
O=S1(=O)C=C(Sc2nnc(-c3ccccc3)o2)c2ccccc21	-	-	-	-	-	-
CC1CCC(NC(=O)CN2C(=O)C3CCCN3c3ncc(Cl)cc32)CC1 (configuration not stated)	2.3	-	-	-	-	-
CNC(=O)c1cc2c(=O)n3cccc(C)c3nc2n(C(C)C)c1=N	3.8	-	-	-	-	-
O=C(NCCCn1ccnc1)c1ccco1	-	-	-	-	-	-
Cc1cccc(S(=O)(=O)Nc2nc3ccccc3nc2NCc2ccco2)c1	-	-	-	-	-	-
Nc1cc(N)c(OCC(F)(F)F)cc1OCC(F)(F)F	-	-	-	-	89	-
c1ccc2c(-c3nc4ncccc4o3)cccc2c1	3.8	-	-	-	-	-
c1ccc2nc(-c3nc4ccccc4o3)ccc2c1	2.1	-	-	-	-	-
Cc1nn2c(N3CCN(c4ccccn4)CC3)cc(C(C)C)nc2c1-c1ccccc1	3.1	-	-	-	-	-
CCN1CCN(c2cc3c(cc2F)c(=O)c(C(=O)O)cn3C2CC2)CC1	2.16	-	-	-	-	-
COc1ccccc1OCc1nnc(SCC(=O)c2cc(Cl)ccc2OC)o1	-	-	-	-	-	-
COc1ccc(CCn2c(=N)c(C#N)cc3c(=O)n4ccccc4nc32)cc1	-	-	-	-	-	-
CCOC(=O)c1oc2c(O)c(O)ccc2c(=O)c1-c1nncn1-c1ccccc1	-	-	-	-	61	-
CCOC(=O)C1CCN(C(=O)c2cc3c(-c4ccc(OC)c(OC)c4)nn(C)c3s2)CC1	-	-	-	-	-	-
O=C(Cn1cc2c(n1)CCCCC2)Nc1ccc(F)cc1F	-	-	-	-	-	-
CC(NC(=O)c1cccnc1)c1ccc2c(c1)OCO2 (configuration not stated)	-	-	-	-	-	-
Cc1ccc(O)c(C(=O)c2cc(C#N)c(=O)n(CC3CCCO3)c2)c1 (configuration not stated)	-	-	-	-	-	-
Cc1nn2c3ccccc3nc2c2ccccc12	-	-	-	-	-	-
COCCn1cc(C(=O)N2CCN(C)CC2)c2c3ccccc3n(C)c2c1=O	4.6	-	-	-	-	-
CC(C)CNC(=O)c1cccc(NC(=O)c2ccc(NC(=O)c3ccco3)cc2)c1	-	-	-	-	-	-
SMILES	Autofluor 339	Abs 340nm	NADH coupling	DUSP1 inh	Hsp90 inh	Cdc25B block
CCOc1ccc2[nH]c(=O)c(CN(CCO)C(=O)c3ccc(Br)cc3)cc2c1	2.6	-	-	-	-	-
CC1CCN(C(=O)CSc2nnc(-c3cc4ccccc4cc3O)n2Cc2ccco2)CC1	-	-	-	-	-	-
CCN(CC)CCOc1cc2c(nn1)Oc1ccccc1N2C	3.8	-	-	-	-	-
COc1ccc(CCNc2oc(Cc3ccccc3)nc2C#N)cc1OC	-	-	-	-	-	-
COC(=O)c1c(NC(=O)c2c(C)noc2C)sc2c1CCCCCC2	3.4	-	-	-	-	-
Nc1nc2ccc(N3CCOCC3)cc2s1	-	-	-	-	-	-

Assay outcomes (PubChem)
